Reference: ChEMBL document CHEMBL1961873, “Compounds: GSK PKIS; Assays: Nanosyn kinase panel” (2012)

Legend:
[1] = molecular target: T1, Inhibitor of nuclear factor kappa-B kinase subunit epsilon (Homo sapiens) (UniProt Q14164); conditions: at 1 µM;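 note: reported values are averaged percent inhibition figures against human IKKε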
T1 sequence (whole entry): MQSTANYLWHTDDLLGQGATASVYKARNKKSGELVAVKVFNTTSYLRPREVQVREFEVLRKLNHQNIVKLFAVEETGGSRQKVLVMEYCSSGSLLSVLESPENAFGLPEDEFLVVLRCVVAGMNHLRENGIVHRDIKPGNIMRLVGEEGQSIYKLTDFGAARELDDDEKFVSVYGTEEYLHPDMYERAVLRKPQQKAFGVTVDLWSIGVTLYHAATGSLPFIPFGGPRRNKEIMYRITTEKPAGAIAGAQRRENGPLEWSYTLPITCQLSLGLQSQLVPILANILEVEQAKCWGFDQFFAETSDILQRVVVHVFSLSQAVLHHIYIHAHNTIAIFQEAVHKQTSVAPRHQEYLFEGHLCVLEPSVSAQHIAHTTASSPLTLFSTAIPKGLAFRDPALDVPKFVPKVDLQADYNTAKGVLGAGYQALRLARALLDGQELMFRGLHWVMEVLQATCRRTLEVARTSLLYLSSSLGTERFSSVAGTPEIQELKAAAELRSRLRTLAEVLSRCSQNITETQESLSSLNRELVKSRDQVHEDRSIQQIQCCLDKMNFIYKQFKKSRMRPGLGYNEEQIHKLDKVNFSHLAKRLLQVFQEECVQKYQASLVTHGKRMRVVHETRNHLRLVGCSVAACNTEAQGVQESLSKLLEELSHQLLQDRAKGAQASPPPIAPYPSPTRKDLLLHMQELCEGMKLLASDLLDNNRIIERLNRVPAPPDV

[2] = molecular target: T2, Serine/threonine-protein kinase Nek1 (Homo sapiens) (UniProt Q96PY6); conditions: at 0.1 µM
T2 sequence (whole entry): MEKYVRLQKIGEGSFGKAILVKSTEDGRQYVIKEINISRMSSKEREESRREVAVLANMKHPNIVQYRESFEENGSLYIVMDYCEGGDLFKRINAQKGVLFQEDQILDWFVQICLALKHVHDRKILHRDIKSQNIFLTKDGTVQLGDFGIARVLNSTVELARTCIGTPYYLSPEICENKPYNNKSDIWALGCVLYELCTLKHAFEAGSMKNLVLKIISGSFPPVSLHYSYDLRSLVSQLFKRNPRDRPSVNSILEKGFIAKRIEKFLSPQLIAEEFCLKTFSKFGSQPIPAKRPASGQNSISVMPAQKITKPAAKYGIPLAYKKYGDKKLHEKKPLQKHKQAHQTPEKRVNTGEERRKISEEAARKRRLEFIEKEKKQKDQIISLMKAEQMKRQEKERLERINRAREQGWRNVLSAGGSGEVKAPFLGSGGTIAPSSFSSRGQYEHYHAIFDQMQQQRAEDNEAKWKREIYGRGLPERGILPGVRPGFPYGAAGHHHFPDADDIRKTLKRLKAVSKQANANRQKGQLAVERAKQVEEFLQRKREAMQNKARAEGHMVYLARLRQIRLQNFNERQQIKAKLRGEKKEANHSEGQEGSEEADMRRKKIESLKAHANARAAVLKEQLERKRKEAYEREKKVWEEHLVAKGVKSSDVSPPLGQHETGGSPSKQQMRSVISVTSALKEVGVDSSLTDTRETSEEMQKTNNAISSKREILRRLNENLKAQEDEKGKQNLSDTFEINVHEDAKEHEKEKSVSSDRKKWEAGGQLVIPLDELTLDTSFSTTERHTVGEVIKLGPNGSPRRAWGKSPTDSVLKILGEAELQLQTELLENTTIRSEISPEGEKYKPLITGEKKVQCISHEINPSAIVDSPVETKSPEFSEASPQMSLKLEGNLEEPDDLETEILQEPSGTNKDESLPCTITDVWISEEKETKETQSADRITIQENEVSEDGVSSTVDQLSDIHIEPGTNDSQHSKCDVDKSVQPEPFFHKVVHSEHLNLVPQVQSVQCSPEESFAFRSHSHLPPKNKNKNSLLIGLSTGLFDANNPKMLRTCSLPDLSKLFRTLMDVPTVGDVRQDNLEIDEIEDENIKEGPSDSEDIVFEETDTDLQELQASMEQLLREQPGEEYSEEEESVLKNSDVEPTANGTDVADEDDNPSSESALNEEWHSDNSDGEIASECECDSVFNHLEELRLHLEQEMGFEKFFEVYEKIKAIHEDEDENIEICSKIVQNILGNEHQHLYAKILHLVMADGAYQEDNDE

[3] = molecular target: T2, Serine/threonine-protein kinase Nek1 (Homo sapiens); conditions: at 1 µM
[4] = molecular target: T3, Serine/threonine-protein kinase Nek2 (Homo sapiens) (UniProt P51955); conditions: at 0.1 µM
T3 sequence (whole entry): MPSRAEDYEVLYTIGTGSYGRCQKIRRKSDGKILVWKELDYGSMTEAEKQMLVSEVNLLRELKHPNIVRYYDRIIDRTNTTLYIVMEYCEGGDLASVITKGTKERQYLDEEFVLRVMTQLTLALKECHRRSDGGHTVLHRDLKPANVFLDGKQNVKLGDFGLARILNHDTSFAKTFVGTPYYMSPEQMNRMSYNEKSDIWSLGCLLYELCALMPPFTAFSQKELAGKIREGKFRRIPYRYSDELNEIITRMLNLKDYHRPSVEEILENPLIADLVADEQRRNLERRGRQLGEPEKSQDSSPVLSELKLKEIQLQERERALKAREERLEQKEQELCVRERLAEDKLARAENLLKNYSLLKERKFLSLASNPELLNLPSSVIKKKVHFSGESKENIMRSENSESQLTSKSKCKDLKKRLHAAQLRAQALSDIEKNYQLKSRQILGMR

[5] = molecular target: T3, Serine/threonine-protein kinase Nek2 (Homo sapiens); conditions: at 1 µM
[6] = molecular target: Serine/threonine-protein kinase Nek6 (Homo sapiens) (UniProt Q9HC98); conditions: at 0.1 µM
Serine/threonine-protein kinase Nek6 (Homo sapiens), sequence (Q9HC98 whole entry): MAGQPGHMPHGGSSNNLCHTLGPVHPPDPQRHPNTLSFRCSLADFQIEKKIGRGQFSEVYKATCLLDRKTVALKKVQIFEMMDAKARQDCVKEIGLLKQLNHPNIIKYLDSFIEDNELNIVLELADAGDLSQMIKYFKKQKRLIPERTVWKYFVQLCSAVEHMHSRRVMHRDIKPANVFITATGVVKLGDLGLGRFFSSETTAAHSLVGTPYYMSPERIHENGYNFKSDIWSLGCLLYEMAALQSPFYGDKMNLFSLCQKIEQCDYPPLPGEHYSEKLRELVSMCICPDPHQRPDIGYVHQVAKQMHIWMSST

[7] = molecular target: Serine/threonine-protein kinase Nek6 (Homo sapiens) (UniProt Q9HC98); conditions: at 1 µM
[8] = molecular target: Serine/threonine-protein kinase Nek7 (Homo sapiens) (UniProt Q8TDX7); conditions: at 0.1 µM
Serine/threonine-protein kinase Nek7 (Homo sapiens), sequence (Q8TDX7 whole entry, looked up): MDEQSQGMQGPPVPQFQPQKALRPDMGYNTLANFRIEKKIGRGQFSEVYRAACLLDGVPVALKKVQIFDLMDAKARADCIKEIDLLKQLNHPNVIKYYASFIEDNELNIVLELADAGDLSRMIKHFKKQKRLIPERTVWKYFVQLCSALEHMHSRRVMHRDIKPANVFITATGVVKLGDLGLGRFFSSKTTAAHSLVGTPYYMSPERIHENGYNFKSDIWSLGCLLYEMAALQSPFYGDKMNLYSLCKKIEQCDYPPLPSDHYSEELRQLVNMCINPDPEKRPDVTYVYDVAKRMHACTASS

[9] = molecular target: Serine/threonine-protein kinase Nek7 (Homo sapiens) (UniProt Q8TDX7); conditions: at 1 µM
[10] = molecular target: T4, Serine/threonine-protein kinase Nek9 (Homo sapiens) (UniProt Q8TD19); conditions: at 0.1 µM
T4 sequence (whole entry): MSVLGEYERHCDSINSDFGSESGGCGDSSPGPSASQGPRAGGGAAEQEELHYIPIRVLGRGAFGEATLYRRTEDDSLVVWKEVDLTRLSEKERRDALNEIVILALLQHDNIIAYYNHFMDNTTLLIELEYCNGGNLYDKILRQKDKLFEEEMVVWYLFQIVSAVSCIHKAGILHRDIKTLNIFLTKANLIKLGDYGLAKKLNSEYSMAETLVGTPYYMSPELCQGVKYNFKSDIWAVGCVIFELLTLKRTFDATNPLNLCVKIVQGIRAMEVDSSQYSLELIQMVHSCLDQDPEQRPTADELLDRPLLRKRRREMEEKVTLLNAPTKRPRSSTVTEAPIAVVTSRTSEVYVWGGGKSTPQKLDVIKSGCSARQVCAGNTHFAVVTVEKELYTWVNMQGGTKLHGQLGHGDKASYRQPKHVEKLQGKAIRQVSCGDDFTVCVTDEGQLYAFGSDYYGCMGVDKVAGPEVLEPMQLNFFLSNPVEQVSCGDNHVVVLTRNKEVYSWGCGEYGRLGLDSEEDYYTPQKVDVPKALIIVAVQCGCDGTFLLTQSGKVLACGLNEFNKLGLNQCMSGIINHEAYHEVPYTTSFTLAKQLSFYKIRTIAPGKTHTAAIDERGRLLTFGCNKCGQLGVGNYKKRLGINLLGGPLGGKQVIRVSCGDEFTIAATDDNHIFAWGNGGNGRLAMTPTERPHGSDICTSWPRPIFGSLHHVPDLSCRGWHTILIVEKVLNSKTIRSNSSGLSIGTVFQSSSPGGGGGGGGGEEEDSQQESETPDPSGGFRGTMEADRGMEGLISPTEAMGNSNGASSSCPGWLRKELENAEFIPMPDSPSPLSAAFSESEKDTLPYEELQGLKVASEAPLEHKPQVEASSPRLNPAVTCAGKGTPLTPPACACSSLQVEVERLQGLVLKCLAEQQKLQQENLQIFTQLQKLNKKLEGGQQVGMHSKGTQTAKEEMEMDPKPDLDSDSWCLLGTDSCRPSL

[11] = molecular target: T4, Serine/threonine-protein kinase Nek9 (Homo sapiens); conditions: at 1 µM
[12] = molecular target: Serine/threonine-protein kinase PLK1 (Homo sapiens) (UniProt P53350); conditions: at 0.1 µM
Serine/threonine-protein kinase PLK1 (Homo sapiens), sequence (P53350 whole entry): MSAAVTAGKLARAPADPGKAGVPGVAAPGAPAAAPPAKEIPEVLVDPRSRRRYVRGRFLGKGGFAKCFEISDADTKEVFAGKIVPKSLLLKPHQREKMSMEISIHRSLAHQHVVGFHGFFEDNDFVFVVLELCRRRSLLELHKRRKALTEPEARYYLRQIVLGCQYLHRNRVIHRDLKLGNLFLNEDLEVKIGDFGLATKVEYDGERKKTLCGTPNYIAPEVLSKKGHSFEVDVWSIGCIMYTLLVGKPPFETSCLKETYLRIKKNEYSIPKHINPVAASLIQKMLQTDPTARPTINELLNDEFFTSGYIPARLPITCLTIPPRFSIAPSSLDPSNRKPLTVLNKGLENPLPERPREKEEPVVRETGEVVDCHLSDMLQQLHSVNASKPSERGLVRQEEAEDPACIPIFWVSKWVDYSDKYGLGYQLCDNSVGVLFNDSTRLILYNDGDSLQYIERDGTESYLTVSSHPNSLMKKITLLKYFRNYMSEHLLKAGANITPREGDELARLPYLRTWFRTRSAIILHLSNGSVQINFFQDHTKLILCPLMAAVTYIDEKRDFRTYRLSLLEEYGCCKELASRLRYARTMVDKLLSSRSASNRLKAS

[13] = molecular target: Serine/threonine-protein kinase PLK1 (Homo sapiens) (UniProt P53350); conditions: at 1 µM
[14] = molecular target: T5, Dual specificity protein kinase TTK (Homo sapiens) (UniProt P33981); conditions: at 0.1 µM
T5 sequence (whole entry): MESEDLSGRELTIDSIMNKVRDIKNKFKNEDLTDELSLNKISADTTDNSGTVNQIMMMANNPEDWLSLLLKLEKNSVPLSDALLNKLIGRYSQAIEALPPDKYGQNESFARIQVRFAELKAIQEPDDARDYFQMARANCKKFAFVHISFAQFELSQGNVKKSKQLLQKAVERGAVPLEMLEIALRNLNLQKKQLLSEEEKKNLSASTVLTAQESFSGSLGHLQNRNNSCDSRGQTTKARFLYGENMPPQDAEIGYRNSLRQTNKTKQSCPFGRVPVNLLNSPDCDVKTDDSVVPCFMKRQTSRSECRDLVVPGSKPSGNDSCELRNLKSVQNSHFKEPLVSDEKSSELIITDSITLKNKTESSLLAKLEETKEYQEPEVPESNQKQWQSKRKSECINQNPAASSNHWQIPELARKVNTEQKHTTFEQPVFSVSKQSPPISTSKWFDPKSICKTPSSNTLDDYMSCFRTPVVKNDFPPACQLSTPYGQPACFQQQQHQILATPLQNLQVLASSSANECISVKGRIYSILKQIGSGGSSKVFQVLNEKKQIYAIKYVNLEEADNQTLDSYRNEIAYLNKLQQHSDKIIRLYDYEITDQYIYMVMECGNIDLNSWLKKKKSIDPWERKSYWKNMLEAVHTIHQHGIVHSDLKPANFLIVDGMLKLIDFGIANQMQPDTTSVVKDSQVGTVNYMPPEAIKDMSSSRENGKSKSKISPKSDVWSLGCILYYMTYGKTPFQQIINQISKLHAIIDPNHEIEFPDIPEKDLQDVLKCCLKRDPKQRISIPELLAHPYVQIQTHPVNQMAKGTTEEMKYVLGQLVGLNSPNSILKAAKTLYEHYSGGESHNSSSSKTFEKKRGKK

[15] = system: T6, Receptor-type tyrosine-protein kinase FLT3 (Homo sapiens), P36888 [D835Y]; conditions: at 1 µM
T6 sequence (whole entry): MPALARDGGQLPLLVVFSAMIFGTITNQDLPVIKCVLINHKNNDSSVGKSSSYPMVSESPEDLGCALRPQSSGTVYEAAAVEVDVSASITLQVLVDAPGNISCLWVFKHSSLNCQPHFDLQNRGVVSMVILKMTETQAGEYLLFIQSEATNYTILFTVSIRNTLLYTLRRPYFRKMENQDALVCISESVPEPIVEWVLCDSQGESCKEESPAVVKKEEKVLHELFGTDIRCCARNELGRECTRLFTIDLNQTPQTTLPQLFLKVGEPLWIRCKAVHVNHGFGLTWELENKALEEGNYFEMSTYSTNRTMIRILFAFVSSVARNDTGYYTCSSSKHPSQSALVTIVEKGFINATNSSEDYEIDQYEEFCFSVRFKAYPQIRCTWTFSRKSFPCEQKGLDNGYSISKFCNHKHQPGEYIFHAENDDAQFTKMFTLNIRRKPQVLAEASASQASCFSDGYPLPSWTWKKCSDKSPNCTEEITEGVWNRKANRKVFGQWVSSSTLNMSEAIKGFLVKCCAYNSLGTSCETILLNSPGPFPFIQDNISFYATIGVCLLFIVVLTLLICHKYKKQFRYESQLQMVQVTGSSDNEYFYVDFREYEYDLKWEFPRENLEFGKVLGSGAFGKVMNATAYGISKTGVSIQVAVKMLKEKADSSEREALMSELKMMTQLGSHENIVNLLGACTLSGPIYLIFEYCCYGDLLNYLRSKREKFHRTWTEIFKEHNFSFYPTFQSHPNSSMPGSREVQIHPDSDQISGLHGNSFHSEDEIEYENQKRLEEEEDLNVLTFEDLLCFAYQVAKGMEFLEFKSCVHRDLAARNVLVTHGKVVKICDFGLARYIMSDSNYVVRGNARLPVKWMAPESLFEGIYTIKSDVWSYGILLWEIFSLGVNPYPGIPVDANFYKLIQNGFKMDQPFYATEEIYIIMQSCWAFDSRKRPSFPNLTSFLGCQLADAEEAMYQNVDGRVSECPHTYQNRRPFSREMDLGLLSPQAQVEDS

[16] = molecular target: Vascular endothelial growth factor receptor 3 (Homo sapiens) (UniProt P35916); conditions: at 0.1 µM
Vascular endothelial growth factor receptor 3 (Homo sapiens), sequence (P35916 whole entry): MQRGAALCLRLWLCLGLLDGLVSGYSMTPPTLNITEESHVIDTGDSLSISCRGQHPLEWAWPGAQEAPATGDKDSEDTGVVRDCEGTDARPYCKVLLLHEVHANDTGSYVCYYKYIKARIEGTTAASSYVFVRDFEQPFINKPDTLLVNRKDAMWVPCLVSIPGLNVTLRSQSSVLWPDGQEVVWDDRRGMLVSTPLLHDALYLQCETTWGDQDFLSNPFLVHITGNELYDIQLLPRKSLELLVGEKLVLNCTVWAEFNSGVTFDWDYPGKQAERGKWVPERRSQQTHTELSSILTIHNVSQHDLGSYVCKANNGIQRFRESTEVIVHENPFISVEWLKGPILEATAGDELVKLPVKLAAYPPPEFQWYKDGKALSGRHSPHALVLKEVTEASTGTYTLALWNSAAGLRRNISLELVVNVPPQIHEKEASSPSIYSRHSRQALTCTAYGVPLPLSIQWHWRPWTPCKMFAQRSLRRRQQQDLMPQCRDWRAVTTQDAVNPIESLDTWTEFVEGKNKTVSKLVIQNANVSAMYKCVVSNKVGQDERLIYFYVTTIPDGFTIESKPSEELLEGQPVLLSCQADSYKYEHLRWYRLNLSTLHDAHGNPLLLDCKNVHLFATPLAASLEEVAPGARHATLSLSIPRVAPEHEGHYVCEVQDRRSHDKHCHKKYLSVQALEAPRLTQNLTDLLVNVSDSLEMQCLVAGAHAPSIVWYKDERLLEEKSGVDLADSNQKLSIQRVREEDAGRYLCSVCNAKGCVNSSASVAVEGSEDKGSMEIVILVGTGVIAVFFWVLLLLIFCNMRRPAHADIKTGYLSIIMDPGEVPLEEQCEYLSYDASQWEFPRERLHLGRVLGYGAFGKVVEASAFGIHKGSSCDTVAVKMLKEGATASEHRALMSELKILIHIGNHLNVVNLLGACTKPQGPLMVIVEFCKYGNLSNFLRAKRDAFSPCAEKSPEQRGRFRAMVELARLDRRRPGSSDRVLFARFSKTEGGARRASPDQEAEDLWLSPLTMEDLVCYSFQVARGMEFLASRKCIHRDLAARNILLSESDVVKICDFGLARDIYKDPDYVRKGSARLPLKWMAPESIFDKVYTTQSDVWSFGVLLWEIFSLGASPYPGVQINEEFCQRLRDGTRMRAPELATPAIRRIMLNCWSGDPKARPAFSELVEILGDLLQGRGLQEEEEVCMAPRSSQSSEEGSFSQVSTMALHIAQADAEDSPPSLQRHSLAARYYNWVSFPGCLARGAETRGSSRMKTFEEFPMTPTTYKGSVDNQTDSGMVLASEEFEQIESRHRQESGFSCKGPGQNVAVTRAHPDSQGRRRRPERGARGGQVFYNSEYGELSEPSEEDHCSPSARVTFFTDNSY

[17] = molecular target: Vascular endothelial growth factor receptor 3 (Homo sapiens) (UniProt P35916); conditions: at 1 µM
[18] = molecular target: Macrophage colony-stimulating factor 1 receptor (Homo sapiens) (UniProt P07333); conditions: at 0.1 µM
Macrophage colony-stimulating factor 1 receptor (Homo sapiens), sequence (P07333 whole entry): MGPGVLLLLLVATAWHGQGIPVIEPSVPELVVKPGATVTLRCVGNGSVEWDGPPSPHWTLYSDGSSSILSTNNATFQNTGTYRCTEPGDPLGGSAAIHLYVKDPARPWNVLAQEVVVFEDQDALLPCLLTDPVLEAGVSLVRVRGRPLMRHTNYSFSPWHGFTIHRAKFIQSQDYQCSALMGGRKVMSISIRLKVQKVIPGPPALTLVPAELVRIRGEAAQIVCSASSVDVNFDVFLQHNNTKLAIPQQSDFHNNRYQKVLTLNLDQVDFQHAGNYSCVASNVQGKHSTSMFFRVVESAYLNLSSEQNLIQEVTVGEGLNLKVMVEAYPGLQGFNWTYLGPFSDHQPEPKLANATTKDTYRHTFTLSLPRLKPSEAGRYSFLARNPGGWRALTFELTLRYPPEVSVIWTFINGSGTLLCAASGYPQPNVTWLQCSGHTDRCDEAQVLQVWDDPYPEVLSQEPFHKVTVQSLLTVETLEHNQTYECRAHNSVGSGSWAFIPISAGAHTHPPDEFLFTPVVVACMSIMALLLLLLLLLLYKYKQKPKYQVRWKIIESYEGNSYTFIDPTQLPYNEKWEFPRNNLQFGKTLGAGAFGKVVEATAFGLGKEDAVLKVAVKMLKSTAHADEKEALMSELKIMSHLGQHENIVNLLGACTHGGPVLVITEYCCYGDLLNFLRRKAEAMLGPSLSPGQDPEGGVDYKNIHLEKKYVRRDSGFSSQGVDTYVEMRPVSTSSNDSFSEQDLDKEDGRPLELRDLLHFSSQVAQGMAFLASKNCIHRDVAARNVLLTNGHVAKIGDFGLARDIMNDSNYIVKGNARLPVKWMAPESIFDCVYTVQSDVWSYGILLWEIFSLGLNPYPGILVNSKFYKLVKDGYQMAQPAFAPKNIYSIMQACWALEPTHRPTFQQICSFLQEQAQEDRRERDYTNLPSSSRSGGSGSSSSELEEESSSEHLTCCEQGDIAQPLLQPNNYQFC

[19] = molecular target: Macrophage colony-stimulating factor 1 receptor (Homo sapiens) (UniProt P07333); conditions: at 1 µM
[20] = molecular target: Tyrosine-protein kinase Fyn (Homo sapiens) (UniProt P06241); conditions: at 0.1 µM
Tyrosine-protein kinase Fyn (Homo sapiens), sequence (P06241 2-537 limits assumed): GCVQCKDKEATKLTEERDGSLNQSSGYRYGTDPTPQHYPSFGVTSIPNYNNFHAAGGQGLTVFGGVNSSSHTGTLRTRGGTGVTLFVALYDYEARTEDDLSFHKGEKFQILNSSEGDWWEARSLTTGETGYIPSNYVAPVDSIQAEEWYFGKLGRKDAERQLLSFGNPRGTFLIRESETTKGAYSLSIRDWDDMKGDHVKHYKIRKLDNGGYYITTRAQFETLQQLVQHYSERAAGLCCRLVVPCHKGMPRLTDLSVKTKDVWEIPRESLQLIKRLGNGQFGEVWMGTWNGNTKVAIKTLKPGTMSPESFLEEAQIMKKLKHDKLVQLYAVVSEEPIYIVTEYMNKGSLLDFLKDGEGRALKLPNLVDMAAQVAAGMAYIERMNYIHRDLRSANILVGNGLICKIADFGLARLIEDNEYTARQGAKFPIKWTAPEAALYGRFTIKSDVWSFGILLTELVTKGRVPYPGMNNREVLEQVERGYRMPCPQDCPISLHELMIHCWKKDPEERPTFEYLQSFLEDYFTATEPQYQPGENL

SMILES | inhibition [1] [%] | inhibition [2] [%] | inhibition [3] [%] | inhibition [4] [%] | inhibition [5] [%] | inhibition [6] [%] | inhibition [7] [%] | inhibition [8] [%] | inhibition [9] [%] | inhibition [10] [%] | inhibition [11] [%] | inhibition [12] [%] | inhibition [13] [%] | inhibition [14] [%] | inhibition [15] [%] | inhibition [16] [%] | inhibition [17] [%] | inhibition [18] [%] | inhibition [19] [%] | inhibition [20] [%]
CCn1cc(-c2ccnc3[nH]ccc23)c(-c2cccc(NC(=O)Nc3ccc(OCc4ccccc4)cc3)c2)n1 | 3.46 | 1.35 | 0.82 | 0.4 | -1.01 | -0.55 | -0.07 | -1.04 | -5.21 | 3.07 | 1.16 | -0.45 | -0.98 | 7.9 | 0.68 | -0.45 | -0.67 | -7.9 | 0.27 | 0.67
COc1cc2c(cc1Nc1nc(Nc3ccsc3C(N)=O)c3cc[nH]c3n1)N(C(=O)CN(C)C)CCC2(C)C | 35.2 | 2.74 | 2.8 | 6.02 | 7.22 | 2.59 | 5.27 | 12.7 | 42.1 | 4.77 | 9.86 | 56.7 | 89.4 | 40 | 22.1 | 3.15 | 5.12 | 81.7 | 94.3 | 0.64
